A number with no mark means an inactive call. The source made the active and inactive calls.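 Rule for the calls: active = GFP response vs DMSO above 150% with enough events counted; inconclusive = fewer than 70 events counted for a yeast strain; inactive = the rest.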

A short description of this test: yeast MEP2-GFP fusion level changes, TOR pathway – flow cytometry, third cherry pick, S. cerevisiae, confirmation (AID 504321).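 Note: median per-cell GFP fluorescence by flow cytometry across all yeast cells; ratio of sample to DMSO median GFP so 100% equals the DMSO level.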 The conditions noted are these: S. cerevisiae MEP2-GFP strain, 3 h, at 10 µM, active compounds read high. For orientation: In flow cytometry, cells or beads pass a laser one at a time.
Regarding `Cc1cccc(N/C=C/C(=O)c2ccc(Cl)cc2)c1`, the GFP response vs DMSO was 112%.

For the compound `Nc1c(O)ccc2c1C(=O)c1ccccc1C2=O`, the GFP response vs DMSO is 105%. Take `Cc1cccc(C)c1Nc1ncnc(N)c1[N+](=O)[O-]`: the GFP response vs DMSO is 103%.

Regarding `CC(=O)NC(C)c1cc(Cl)c2cccnc2c1O` (centres undefined), the GFP response vs DMSO is 99%. Under `O=C(O)c1ccc2cccc(O)c2n1` stands 110%; under `CCCC(=O)Nn1cnc2c(c1=O)C1(CCCCC1)Cc1ccccc1-2`, 105%. `CC(=O)NCCOc1cccc2cccnc12`: the GFP response vs DMSO is 110%. As for `C/C(=C\C(=O)c1ccc(Cl)cc1)Nc1ccc(Br)cc1`, the figure is 105%.

As for `C=CCNc1nc(N)c([N+](=O)[O-])c(Nc2ccccc2OC)n1`, the GFP response vs DMSO is 103%. As for `COc1cccc(N/C=C/C(=O)c2ccc(C)cc2)c1`, the figure is 112%. Under `Cc1ccc(NN2C(=O)C=C(c3ccccc3)C2=O)cc1` stands 140%; under `COC(=O)COc1c(Cl)cc(Cl)c2ccc(C)nc12`, 118%; under `Cc1ccc(Nc2cc(=O)[nH]c(=O)[nH]2)cc1C`, 114%. Consider `Cn1c(NCCCO)nc2c(c1=O)C1(CCCCC1)Cc1ccccc1-2`, for which the GFP response vs DMSO is 112%.

On to `CN(C)CCCNc1cc(O)c2ncccc2c1`, for which the GFP response vs DMSO was 118%. Under `OCCN1CCN(c2ncnc3ccc(Br)cc23)CC1` stands 112%; under `COc1ccccc1Nc1nc(NCCC(C)C)nc(N)c1[N+](=O)[O-]`, 105%; under `O=C(Nc1nc(-c2ccccn2)cs1)c1ccccc1-n1cnnn1`, 94.7%.

Consider `Cc1cc(C)c2ccc(C(=O)O)nc2c1O`, for which the GFP response vs DMSO is 112%. Under `Cc1cn2c(N)c(C=C3C=C(Cl)C(=O)C(Cl)=C3)c(=O)nc2s1` stands 112%; under `COc1ccc(OC)c(N/C(C)=C/C(=O)c2ccccc2)c1`, 114%. Under `Cc1cc(C)c2ccc(N)nc2c1O` stands 108%. Consider `CNc1cccc2c1C(=O)c1ccccc1C2=O`, for which the GFP response vs DMSO is 114%. `O=C(Nc1ccccc1)O/N=C1\CCCCC1c1ccc([N+](=O)[O-])cc1[N+](=O)[O-]` (centres undefined): the GFP response vs DMSO is 105%.

Regarding `COCC(C)NC(=O)CCS(=O)(=O)c1nc(-c2ccc(OC)cc2)cc(C(F)(F)F)n1` (centres undefined), the GFP response vs DMSO was 112%. As for `COc1ccccc1Nc1nc(NCC(C)C)nc(N)c1[N+](=O)[O-]`, the figure is 114%. As for `COc1cccc(N/C(C)=C/C(=O)c2ccc(Br)cc2)c1`, the figure is 101%; as for `Nn1cnc2c(c1=O)C1(CCCCC1)Cc1ccccc1-2`, 116%; as for `COc1cccc(N/C=C/C(=O)c2ccc(Cl)cc2)c1`, 114%. As for `O=C(O)CCS(=O)(=O)c1nc(-c2cccs2)cc(C(F)(F)F)n1`, the figure is 116%. Turning to `O=C(O)c1ccccc1-c1ccccc1C(=O)Nc1ccc(-c2nc3cc(Cl)ccc3o2)cc1`, the GFP response vs DMSO is 116%.

As to `CSc1nc(Nc2ccc(Cl)cc2)c(C#N)c(=O)[nH]1`, the GFP response vs DMSO is 108%. Under `Oc1c(Br)cc(Br)c2cccnc12` stands 189% (active); under `CCCC(=O)Nn1cnc2c(c1=O)C1(CCCC1)Cc1ccccc1-2`, 105%; under `C[n+]1cccc2cccc([O-])c21`, 116%. As for `Cc1ccc(Nc2nc(N)[nH]c(=O)c2N=O)cc1`, the figure is 108%; as for `C=CCNc1nc(N)c([N+](=O)[O-])c(Nc2cccc(Cl)c2)n1`, 108%. For `CC(=O)Nn1cnc2c(c1=O)C1(CCCCC1)Cc1ccccc1-2`, the GFP response vs DMSO was 114%. Under `Cc1ccc2nc(-c3ccc(NC(=O)c4cccnc4)cc3)oc2c1` stands 114%.

For the origin of these results see PubChem BioAssay AID504321 (NMMLSC, 2011).
